The nature of one assay: Primary imaging screen for DUSP6 inhibitors that restore phospho-Erk in transfected HeLa cells, chemical complementation (AID 609). As to conditions: HeLa MKP-3 transfected, phospho-Erk imaging KS statistic; measured here: nuclear c-Myc green intensity z-score; at 10 µM; cells stimulated with TPA for 15 min.
As to `CNc1oc(-c2ccc(Cl)cc2)nc1C#N`, the z-score is -0.483.
The same measure, in the same setting: with `O=C(CNC1=NCCC1)c1ccc2c(c1)OCCO2` the figure was -1.12; with `COc1ccc(CNC(=O)c2c(C)cc(=O)oc2C)cc1OC`, 0.328.
Still for that read-out and setting: with `C=CCOn1c(=O)c(-c2cc3ccccc3o2)[n+]([O-])c2ccccc21` the figure was 0.414; with `COC(=O)c1ccn(C(=O)c2ccc(Cl)cc2)n1`, -0.283.
As to `c1ccc(OCc2nn3c(C4CCCCC4)nnc3s2)cc1`, the z-score is -0.363.
`CC(C)Cc1nc(N2CCN(C(=O)C(C)C)CC2)c(C#N)c2c1CCC2` came in with a z-score of 0.114.
The same measure, in the same setting: to `COC(=O)c1sccc1NC(=O)c1c(C)cc(=O)oc1C` belongs 0.338.
The same measure, in the same setting: to `Cc1ccc(S(=O)(=O)N2CCC(N3CCCCCC3)CC2)cc1` belongs -1.65; to `COc1ccc(C2=Nn3c(nnc3-c3cccnc3)SC2)cc1OC`, 0.48; to `CCCCOc1ccc(CN(C)c2ncnc(N)n2)cc1`, 0.207.
On the same count and under the same terms, to `CCCCCCc1cc2cc(-c3nnc(-c4ccccc4O)o3)c(=O)oc2cc1O` belongs 1.83; to `CC(=O)Nc1cccc(NC(=O)CSc2nc(C)c(C)c(C)c2C#N)c1`, 0.622.
`Cc1cc(=O)oc2cc(OCCSCCN3CCOCC3)ccc12`: the z-score is 0.929.
In turn, `COc1ccccc1C(CC(=O)Nc1nccs1)c1ccco1` (stereo not given) gave a z-score of -0.887.
For the compound `CCC1(C)Cc2ccccc2-c2nc(NCCO)n(-c3ccccc3)c(=O)c21` (stereo not given), the z-score was 0.92.
The same measure, in the same setting: to `CC1(C)Cc2c(sc3c4nnnn4c4nnnn4c23)CO1` belongs 0.0526; to `CC(C)CN1C(=O)NC(NC(=O)c2cccnc2)(C(F)(F)F)C1=O` (stereo not given), -0.157; to `CCOC(=O)C(C)Oc1nc(Oc2ccccc2)nc(N(C)C)n1` (stereo not given), -0.772.
On to `CC1(C)Cc2nc(N)c(C(=O)NCCO)cc2CO1`, for which the z-score was determined as 0.225.
Still for that read-out and setting: with `COc1ccc(Cn2c(O)cc(=O)[nH]c2=O)cc1` the figure was 1.15.
Still for that read-out and setting: to `CC(C(=O)N1CCOCC1)N1C(=O)c2ccccc2C1=O` (stereo not given) belongs -0.122.
`COC(=O)CSc1nc(N)c2c3c(sc2n1)CCCC3` returned a z-score of 0.19.
Same read-out and setting: to `N#Cc1c(-c2ccco2)cc(C2CC2)nc1N` belongs -0.229; to `CC1(C)Cc2c(C#N)c(N3CCOCC3)nc(-c3ccccc3)c2CO1`, -0.989; to `CC(=O)Nc1cnc2ccccc2n1`, 0.21.
Consider `COc1ccc(OCC(=O)N2CCN(C(=O)c3cccc4ccccc34)CC2)cc1`, for which the z-score stood at 0.976.
Turning to `CC(C)CC(=O)Nc1ccccc1N1CCCC1`, the z-score was 0.661.
Same read-out and setting: to `CCCNC(=O)N(C)c1nncnc1C(=O)NC` belongs 0.478; to `N#CC1(P(=O)(c2ccccc2)c2ccccc2)CC1`, -0.637; to `Cc1nc(Nc2ncc3c(n2)CC(C)(C)CC3=O)nc2ccccc12`, -0.197.
The same measure, in the same setting: to `O=c1c(F)cn(C2CCCO2)c(=O)n1Cc1ccccc1Cl` (stereo not given) belongs 0.415.
Same read-out and setting: to `CCC(=O)Nc1cc(-c2nn(C)c(=O)c3ccccc23)ccc1N1CCCCC1` belongs -0.867.
Compound `O=c1[nH]c(=O)n(Cc2ccco2)c2c1C(C(F)(F)F)(C(F)(F)F)N=C(c1ccco1)N2` returned a z-score of -0.978.
`Cn1c(=O)n(C)c2cc(C(=O)c3ccccc3)ccc21`: the z-score is -0.33.
Still for that read-out and setting: to `N#Cc1nc(-c2ccc(Cl)cc2)oc1N1CCCCC1` belongs -0.228.
On to `Cc1cc(=O)oc(C)c1C(=O)NCCNC(=O)c1c(C)cc(=O)oc1C`, for which the z-score is -0.299.
`CCCCNC(=O)N1CCOCCOCCN(C(=O)NCCCC)CCOCC1` came in with a z-score of -1.63.
On the same count and under the same terms, with `CCN(CC)c1ccc2cc(C(=O)Nc3ccccn3)c(=O)oc2c1` the figure was 0.482; with `CCN1CC2=C(OC(N)=C(C#N)C2c2ccccc2)/C(=C\c2ccccc2)C1` (stereo not given), -0.856.

The assay is the same for the next values; noted with them: HeLa MKP-3 transfected, phospho-Erk imaging KS statistic; measured here: nuclear pErk red intensity z-score; at 10 µM; stronger effect = higher value; cells stimulated with TPA for 15 min.
`CNc1oc(-c2ccc(Cl)cc2)nc1C#N`: the z-score is -0.6.
In turn, `O=C(CNC1=NCCC1)c1ccc2c(c1)OCCO2` yielded a z-score of -0.547.
Same read-out and setting: to `COc1ccc(CNC(=O)c2c(C)cc(=O)oc2C)cc1OC` belongs 1.22; to `C=CCOn1c(=O)c(-c2cc3ccccc3o2)[n+]([O-])c2ccccc21`, -0.0488; to `COC(=O)c1ccn(C(=O)c2ccc(Cl)cc2)n1`, 1.25.
Turning to `c1ccc(OCc2nn3c(C4CCCCC4)nnc3s2)cc1`, the z-score is 1.81.
The same measure, in the same setting: with `CC(C)Cc1nc(N2CCN(C(=O)C(C)C)CC2)c(C#N)c2c1CCC2` the figure was 1.85; with `COC(=O)c1sccc1NC(=O)c1c(C)cc(=O)oc1C`, -0.793.
On the same count and under the same terms, with `Cc1ccc(S(=O)(=O)N2CCC(N3CCCCCC3)CC2)cc1` the figure was 0.596; with `COc1ccc(C2=Nn3c(nnc3-c3cccnc3)SC2)cc1OC`, 0.0126; with `CCCCOc1ccc(CN(C)c2ncnc(N)n2)cc1`, -0.506.
Compound `CCCCCCc1cc2cc(-c3nnc(-c4ccccc4O)o3)c(=O)oc2cc1O` gave a z-score of -1.3.
With `CC(=O)Nc1cccc(NC(=O)CSc2nc(C)c(C)c(C)c2C#N)c1`, the z-score is -1.1.
For `Cc1cc(=O)oc2cc(OCCSCCN3CCOCC3)ccc12`, the z-score stood at 0.186.
`COc1ccccc1C(CC(=O)Nc1nccs1)c1ccco1` (stereo not given) returned a z-score of -0.714.
The same measure, in the same setting: with `CCC1(C)Cc2ccccc2-c2nc(NCCO)n(-c3ccccc3)c(=O)c21` (stereo not given) the figure was 0.687; with `CC1(C)Cc2c(sc3c4nnnn4c4nnnn4c23)CO1`, 0.417; with `CC(C)CN1C(=O)NC(NC(=O)c2cccnc2)(C(F)(F)F)C1=O` (stereo not given), -1.2.
Regarding `CCOC(=O)C(C)Oc1nc(Oc2ccccc2)nc(N(C)C)n1` (stereo not given), the z-score worked out at 1.44.
The same measure, in the same setting: to `CC1(C)Cc2nc(N)c(C(=O)NCCO)cc2CO1` belongs 0.421.
`COc1ccc(Cn2c(O)cc(=O)[nH]c2=O)cc1`: the z-score was -0.805.
`CC(C(=O)N1CCOCC1)N1C(=O)c2ccccc2C1=O` (stereo not given) came in with a z-score of -1.67.
Still for that read-out and setting: to `COC(=O)CSc1nc(N)c2c3c(sc2n1)CCCC3` belongs 1.1.
In turn, `N#Cc1c(-c2ccco2)cc(C2CC2)nc1N` had a z-score of -0.103.
Regarding `CC1(C)Cc2c(C#N)c(N3CCOCC3)nc(-c3ccccc3)c2CO1`, the z-score was 0.333.
Consider `CC(=O)Nc1cnc2ccccc2n1`, for which the z-score amounted to 0.164.
Consider `COc1ccc(OCC(=O)N2CCN(C(=O)c3cccc4ccccc34)CC2)cc1`, for which the z-score is -0.768.
The same measure, in the same setting: to `CC(C)CC(=O)Nc1ccccc1N1CCCC1` belongs -0.804; to `CCCNC(=O)N(C)c1nncnc1C(=O)NC`, -1.19; to `N#CC1(P(=O)(c2ccccc2)c2ccccc2)CC1`, -0.322.
`Cc1nc(Nc2ncc3c(n2)CC(C)(C)CC3=O)nc2ccccc12` registered a z-score of 3.21.
On the same count and under the same terms, with `O=c1c(F)cn(C2CCCO2)c(=O)n1Cc1ccccc1Cl` (stereo not given) the figure was 0.187; with `CCC(=O)Nc1cc(-c2nn(C)c(=O)c3ccccc23)ccc1N1CCCCC1`, 0.981; with `O=c1[nH]c(=O)n(Cc2ccco2)c2c1C(C(F)(F)F)(C(F)(F)F)N=C(c1ccco1)N2`, -0.242.
Same read-out and setting: to `Cn1c(=O)n(C)c2cc(C(=O)c3ccccc3)ccc21` belongs -1.62; to `N#Cc1nc(-c2ccc(Cl)cc2)oc1N1CCCCC1`, 0.966; to `Cc1cc(=O)oc(C)c1C(=O)NCCNC(=O)c1c(C)cc(=O)oc1C`, 1.3.
Same read-out and setting: with `CCCCNC(=O)N1CCOCCOCCN(C(=O)NCCCC)CCOCC1` the figure was -0.914.
In turn, `CCN(CC)c1ccc2cc(C(=O)Nc3ccccn3)c(=O)oc2c1` yielded a z-score of 0.701.
On the same count and under the same terms, with `CCN1CC2=C(OC(N)=C(C#N)C2c2ccccc2)/C(=C\c2ccccc2)C1` (stereo not given) the figure was 0.432.

(Values after PubChem BioAssay.)
